ChEMBL document CHEMBL3988442, “University of Dundee, Small-Polar-MMV Screening Library” (2021)
About 420 (0.61%) of roughly 69,000 compounds showed an effect of 50% or more. This is one part of a sample in which strong results are shown more often than they occur.

Target: T1, Histidine--tRNA ligase (Leishmania infantum) (UniProt A4I591)
T1 sequence (whole entry): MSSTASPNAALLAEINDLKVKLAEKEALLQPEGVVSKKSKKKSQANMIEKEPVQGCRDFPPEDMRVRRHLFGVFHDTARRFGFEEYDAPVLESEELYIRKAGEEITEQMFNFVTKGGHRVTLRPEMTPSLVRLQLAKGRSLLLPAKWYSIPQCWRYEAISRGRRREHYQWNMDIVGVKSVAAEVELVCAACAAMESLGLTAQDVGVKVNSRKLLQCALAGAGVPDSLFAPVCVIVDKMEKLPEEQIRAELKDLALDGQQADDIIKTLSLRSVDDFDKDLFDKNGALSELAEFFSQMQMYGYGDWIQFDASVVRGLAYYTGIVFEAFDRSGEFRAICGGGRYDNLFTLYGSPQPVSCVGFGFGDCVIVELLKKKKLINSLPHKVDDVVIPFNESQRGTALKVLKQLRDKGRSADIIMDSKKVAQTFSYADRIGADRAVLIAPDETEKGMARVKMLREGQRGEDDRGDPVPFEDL
Assay: Leishmania infantum Histidine tRNA synthetase (LdHisRS)
Assay type: functional
Parameters: scale not given: in the data most compounds retested in dose-response had high values
Conditions: 30 µM

SMILES | Percent Effect [%]
COc1ncccc1C(=O)N1CC[C@H]2C[C@@H](c3noc(C)n3)O[C@@H]2C1 | 46.1
Cc1cc(C(=O)N2C[C@H]3CC[C@@H]2CN(Cc2ccccn2)C3)nc(N)n1 | -4.84
Cc1cnc(N2CCN(C)CC2)nc1-c1ccnn1C | 7.84
Cc1cccc(CN2C(=O)CO[C@@H]3CN(Cc4cnn(C)c4)C[C@H]32)c1 | 23.1
Cc1cc(C)cc(NC(=O)Nc2c(O)oc3ccccc3c2=O)c1 | 16.1
c1cc(-c2ccc3c(c2)C2(CCNCC2)CC3)ccn1 | 13.8
Cc1cccc(CN2CCS(=O)(=O)[C@@H]3CCN(C(=O)C4CC4)CC[C@@H]32)n1 | 5.26
c1ccc(-c2cc(CN3CCCC(Cn4cncn4)C3)on2)cc1 (centres undefined) | 8.55
CC(=O)Nc1ccc2nc(-c3nccn3CC(C)(C)CO)ccc2c1 | 10.6
Cc1ccc(N2CCCC3(COCCN(c4nccs4)C3)C2)nn1 (centres undefined) | 11.4
c1cc(-c2ccc3c(c2)CCC32CCN(c3nncs3)CC2)ccn1 | 66.1
CCCn1nc2c(cc1=O)CN(Cc1nc(-c3ccco3)no1)CC2 | 5.5
CC(=O)Cc1c(C)nn(-c2cncc(N)c2)c1C | 64.6
CSc1ccccc1C(=O)N1C[C@H]2CC[C@@H]1CN(C(=O)C1CCC1)C2 | 14.5
CN(C)C[C@H]1OC[C@@H]2CCN(C(=O)c3cccn3C)C[C@@H]21 | 9.43
COc1ccccc1C1CC(=O)Nc2nc(N3CCCCC3)sc21 (centres undefined) | 118
Cc1cnccc1NCCNC1CCSCC1 | 17.1
COc1ccc(CC(=O)N2C[C@@H]3COC[C@]3(CN(C)C)C2)cc1 | -47.1
CC(C)c1nnc(N2C[C@@H]3CC[C@H](C2)N(CC2CCC2)C3)s1 | 19.1
COc1cccc(CN2C[C@@H]3COC[C@]3(COc3cccnc3)C2)c1 | 19.3
COCCN(C(=O)c1ccccn1)c1nc2c(s1)CCc1c-2cnn1C | 101
C[C@@H]1C(=O)NC[C@H]2CN(Cc3ccc4c(c3)OCO4)C[C@H]21 | 15.6
CCn1nc2c(cc1=O)CN(CC(=O)Nc1cc(C)no1)CC2 | 15.2
Cc1cnc(CNCc2cnc(-c3ccccc3C)s2)cn1 | 11.7
Cc1cc(CN2CCN(CC3CC3)[C@@H]3CS(=O)(=O)C[C@@H]32)cc(C)c1O | 8.33
CCC(C)NC(=O)c1coc(COc2cccc(F)c2)n1 (centres undefined) | 19.7
CCc1nc(CN2CCOC(CNc3cccnn3)C2)cs1 (centres undefined) | 24.6
Cc1nnc(SC2CCN(c3sccc3C#N)C2=O)[nH]1 (centres undefined) | 12.2
COC(=O)N1C[C@H]2CC[C@@H]1CN(Cc1cscn1)C2 | 22.9
Cc1nccn1-c1ccc(NS(=O)(=O)c2cnn(C(C)C)c2)cn1 | 50.6
